# In paper PMC7862700, “An all-to-all approach to the identification of sequence-specific readers for epigenetic DNA modifications on cytosine”:
# Legend:
# Experiment in all cases: DAPPL (digital affinity profiling via proximity ligation, sequencing); 10 mM Tris-HCl pH 7.5, 50 mM NaCl, 1 mM DTT, 4% glycerol, room temperature, 30 min; GST-TFs on glutathione beads, 16-mer random dsDNA library, 0.1% formaldehyde crosslink after washing; high values mean tight binding
# [1] = target: T1, FLI1 (Homo sapiens, UniProt Q01543 1-452); conditions: protein: recombinant; tags: N-terminal GST; dsDNA, one strand shown
# T1 sequence: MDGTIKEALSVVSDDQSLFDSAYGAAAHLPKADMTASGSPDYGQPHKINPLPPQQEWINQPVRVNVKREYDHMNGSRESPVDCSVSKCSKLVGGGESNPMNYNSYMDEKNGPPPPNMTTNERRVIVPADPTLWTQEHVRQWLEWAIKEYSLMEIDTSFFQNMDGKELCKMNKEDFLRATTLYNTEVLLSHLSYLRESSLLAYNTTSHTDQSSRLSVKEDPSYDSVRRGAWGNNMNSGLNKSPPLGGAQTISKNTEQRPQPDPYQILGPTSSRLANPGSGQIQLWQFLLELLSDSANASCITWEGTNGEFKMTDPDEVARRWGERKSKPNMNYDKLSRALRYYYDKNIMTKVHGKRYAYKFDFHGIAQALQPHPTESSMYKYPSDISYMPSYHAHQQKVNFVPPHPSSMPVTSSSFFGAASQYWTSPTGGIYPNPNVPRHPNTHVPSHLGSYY
# In short: (§1)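 In yeast, human transcription factors were expressed with a GST fusion, then pulled down on glutathione beads and given DNA barcodes. Pooled with a tag-only sample, they were exposed to 200 nmole of a 16-mer random double-stranded DNA library (Tris/NaCl/DTT/glycerol buffer, room temperature, 30 min), washed, crosslinked with 0.1% formaldehyde, proximity-ligated using BsaI/T4 ligase for 1 h at 37 °C, PCR-amplified and read on an Illumina NextSeq500. Each hexamer's frequency of reads for a factor, divided by the matching frequency for the tag-only sample, gives the binding signal.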
# [2] = target: T2, ELK1 (Homo sapiens, UniProt P19419 1-428); conditions: protein: recombinant; tags: N-terminal GST; dsDNA, one strand shown
# T2 sequence: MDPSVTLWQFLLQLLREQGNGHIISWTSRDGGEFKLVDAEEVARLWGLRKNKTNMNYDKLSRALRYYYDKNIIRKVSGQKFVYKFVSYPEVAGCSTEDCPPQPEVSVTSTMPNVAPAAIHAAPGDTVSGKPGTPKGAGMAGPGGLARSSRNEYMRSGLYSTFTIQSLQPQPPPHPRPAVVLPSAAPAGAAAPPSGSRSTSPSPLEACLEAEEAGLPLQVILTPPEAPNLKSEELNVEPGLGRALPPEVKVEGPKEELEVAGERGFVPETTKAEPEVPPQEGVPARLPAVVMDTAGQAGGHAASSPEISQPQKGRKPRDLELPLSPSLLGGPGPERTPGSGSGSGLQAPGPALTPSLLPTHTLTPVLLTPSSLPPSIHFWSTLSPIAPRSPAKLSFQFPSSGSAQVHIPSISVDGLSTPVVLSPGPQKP
# In short: as §1
# [3] = target: T3, GABPA (Homo sapiens, UniProt Q06546 1-454); conditions: protein: recombinant; tags: N-terminal GST; dsDNA, one strand shown
# T3 sequence: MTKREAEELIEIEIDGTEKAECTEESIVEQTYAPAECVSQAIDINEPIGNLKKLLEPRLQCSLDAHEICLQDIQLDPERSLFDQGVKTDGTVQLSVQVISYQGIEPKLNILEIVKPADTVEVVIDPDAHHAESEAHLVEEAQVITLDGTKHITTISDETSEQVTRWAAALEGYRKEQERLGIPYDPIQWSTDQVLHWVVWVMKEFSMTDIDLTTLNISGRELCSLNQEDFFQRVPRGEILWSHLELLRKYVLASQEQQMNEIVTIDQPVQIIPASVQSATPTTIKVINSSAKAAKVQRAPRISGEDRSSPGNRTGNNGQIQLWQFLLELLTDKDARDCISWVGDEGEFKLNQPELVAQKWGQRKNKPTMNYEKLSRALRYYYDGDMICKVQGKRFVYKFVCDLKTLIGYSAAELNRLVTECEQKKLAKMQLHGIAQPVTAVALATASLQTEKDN
# In short: as §1
# [4] = target: T4, ERG (Homo sapiens, UniProt P11308 1-479); conditions: protein: recombinant; tags: N-terminal GST; dsDNA, one strand shown
# T4 sequence: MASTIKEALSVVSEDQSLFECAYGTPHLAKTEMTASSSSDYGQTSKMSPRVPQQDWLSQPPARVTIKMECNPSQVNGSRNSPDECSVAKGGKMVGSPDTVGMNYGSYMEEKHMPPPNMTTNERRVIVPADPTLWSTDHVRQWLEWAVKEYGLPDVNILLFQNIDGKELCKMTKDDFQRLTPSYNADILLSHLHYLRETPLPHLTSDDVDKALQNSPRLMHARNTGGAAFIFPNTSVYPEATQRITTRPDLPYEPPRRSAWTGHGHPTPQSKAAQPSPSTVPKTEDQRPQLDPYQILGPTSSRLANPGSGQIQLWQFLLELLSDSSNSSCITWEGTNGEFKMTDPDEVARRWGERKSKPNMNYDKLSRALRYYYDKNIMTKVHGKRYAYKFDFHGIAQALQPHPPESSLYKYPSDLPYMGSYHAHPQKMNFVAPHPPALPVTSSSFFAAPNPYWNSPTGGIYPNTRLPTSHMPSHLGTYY
# In short: as §1
# [5] = target: ELF1 (Homo sapiens, UniProt P32519 1-619); conditions: protein: recombinant; tags: N-terminal GST; dsDNA, one strand shown
# In short: as §1
# [6] = target: T5, EHF (Homo sapiens, UniProt Q9NZC4 1-300); conditions: protein: recombinant; tags: N-terminal GST; dsDNA, one strand shown
# T5 sequence: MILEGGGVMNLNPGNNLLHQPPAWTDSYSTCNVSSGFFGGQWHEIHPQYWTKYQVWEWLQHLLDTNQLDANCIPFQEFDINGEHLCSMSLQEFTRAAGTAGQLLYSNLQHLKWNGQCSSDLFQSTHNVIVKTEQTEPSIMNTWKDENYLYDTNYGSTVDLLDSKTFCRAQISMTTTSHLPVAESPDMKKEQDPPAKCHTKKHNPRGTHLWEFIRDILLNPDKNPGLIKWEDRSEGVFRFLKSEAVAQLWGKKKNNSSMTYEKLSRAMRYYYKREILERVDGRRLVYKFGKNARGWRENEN
# In short: as §1
# [7] = target: SPI1 (Homo sapiens, UniProt P17947 1-270); conditions: protein: recombinant; tags: N-terminal GST; dsDNA, one strand shown
# In short: as §1
# [8] = target: SPIB (Homo sapiens, UniProt Q01892 1-262); conditions: protein: recombinant; tags: N-terminal GST; dsDNA, one strand shown
# In short: as §1
# [9] = target: T6, ELK3 (Homo sapiens, UniProt P41970 1-407); conditions: protein: recombinant; tags: N-terminal GST; dsDNA, one strand shown
# T6 sequence: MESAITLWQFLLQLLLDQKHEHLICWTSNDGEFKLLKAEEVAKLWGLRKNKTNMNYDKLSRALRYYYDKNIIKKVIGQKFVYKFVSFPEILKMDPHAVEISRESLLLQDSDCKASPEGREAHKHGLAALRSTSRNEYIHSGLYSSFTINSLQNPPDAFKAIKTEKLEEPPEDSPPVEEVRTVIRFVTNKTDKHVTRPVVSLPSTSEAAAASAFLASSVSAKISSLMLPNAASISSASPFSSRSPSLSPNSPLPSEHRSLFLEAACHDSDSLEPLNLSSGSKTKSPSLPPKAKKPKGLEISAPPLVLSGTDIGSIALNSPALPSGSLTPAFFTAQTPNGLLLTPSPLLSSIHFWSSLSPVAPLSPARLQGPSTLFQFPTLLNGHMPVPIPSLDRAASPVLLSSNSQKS
# In short: as §1
# [10] = target: T7, FEV (Homo sapiens, UniProt Q99581 1-238); conditions: protein: recombinant; tags: N-terminal GST; dsDNA, one strand shown
# T7 sequence: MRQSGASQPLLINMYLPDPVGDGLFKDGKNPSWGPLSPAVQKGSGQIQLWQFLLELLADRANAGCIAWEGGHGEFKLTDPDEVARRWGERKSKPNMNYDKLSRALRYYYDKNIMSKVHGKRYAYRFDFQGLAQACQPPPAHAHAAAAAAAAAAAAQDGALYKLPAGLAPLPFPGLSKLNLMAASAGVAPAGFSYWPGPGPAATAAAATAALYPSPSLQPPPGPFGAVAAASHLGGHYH
# In short: as §1
# [11] = target: ETV5 (Homo sapiens, UniProt P41161 1-510); conditions: protein: recombinant; tags: N-terminal GST; dsDNA, one strand shown
# In short: as §1
# [12] = target: HSF1 (Homo sapiens, UniProt Q00613 1-529); conditions: protein: recombinant; tags: N-terminal GST; chain copies: 3; dsDNA, one strand shown
# In short: as §1
# [13] = target: T8, SPIC (Homo sapiens, UniProt Q8N5J4 1-248); conditions: protein: recombinant; tags: N-terminal GST; dsDNA, one strand shown
# T8 sequence: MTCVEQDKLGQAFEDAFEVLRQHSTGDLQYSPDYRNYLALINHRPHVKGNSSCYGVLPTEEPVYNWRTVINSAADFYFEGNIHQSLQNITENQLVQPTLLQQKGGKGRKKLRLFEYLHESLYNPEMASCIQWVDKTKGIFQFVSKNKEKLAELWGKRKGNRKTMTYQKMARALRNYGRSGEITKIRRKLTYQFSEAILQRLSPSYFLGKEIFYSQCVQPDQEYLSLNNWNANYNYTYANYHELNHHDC
# In short: as §1
# [14] = target: ELF4 (Homo sapiens, UniProt Q99607 1-663); conditions: protein: recombinant; tags: N-terminal GST; dsDNA, one strand shown
# In short: as §1
# [15] = target: T9, ELK4 (Homo sapiens, UniProt P28324-2 1-405); conditions: protein: recombinant; tags: N-terminal GST; dsDNA, one strand shown
# T9 sequence: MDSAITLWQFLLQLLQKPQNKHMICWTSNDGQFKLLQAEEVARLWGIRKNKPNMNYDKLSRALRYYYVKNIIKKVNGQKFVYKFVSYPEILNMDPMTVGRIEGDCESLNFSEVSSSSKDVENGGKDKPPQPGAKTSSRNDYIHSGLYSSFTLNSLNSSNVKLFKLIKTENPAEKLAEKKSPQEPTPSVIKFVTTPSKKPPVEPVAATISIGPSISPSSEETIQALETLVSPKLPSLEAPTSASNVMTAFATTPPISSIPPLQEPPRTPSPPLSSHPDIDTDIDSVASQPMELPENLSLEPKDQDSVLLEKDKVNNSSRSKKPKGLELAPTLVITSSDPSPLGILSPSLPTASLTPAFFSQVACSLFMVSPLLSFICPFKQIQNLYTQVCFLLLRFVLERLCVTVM
# In short: as §1
# [16] = target: T10, ETV2 (Homo sapiens, UniProt O00321 1-342); conditions: protein: recombinant; tags: N-terminal GST; dsDNA, one strand shown
# T10 sequence: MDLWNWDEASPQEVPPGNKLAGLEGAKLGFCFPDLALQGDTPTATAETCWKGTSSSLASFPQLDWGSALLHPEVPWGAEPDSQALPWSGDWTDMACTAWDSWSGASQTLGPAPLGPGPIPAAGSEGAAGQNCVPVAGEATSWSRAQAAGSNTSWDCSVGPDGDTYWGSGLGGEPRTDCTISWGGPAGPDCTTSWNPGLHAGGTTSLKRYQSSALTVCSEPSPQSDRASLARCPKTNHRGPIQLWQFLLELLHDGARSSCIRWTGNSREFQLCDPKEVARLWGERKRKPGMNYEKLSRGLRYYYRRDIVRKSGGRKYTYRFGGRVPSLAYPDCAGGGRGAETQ
# In short: as §1
# [17] = target: T11, ELF3 (Homo sapiens, UniProt P78545 1-371); conditions: protein: recombinant; tags: N-terminal GST; dsDNA, one strand shown
# T11 sequence: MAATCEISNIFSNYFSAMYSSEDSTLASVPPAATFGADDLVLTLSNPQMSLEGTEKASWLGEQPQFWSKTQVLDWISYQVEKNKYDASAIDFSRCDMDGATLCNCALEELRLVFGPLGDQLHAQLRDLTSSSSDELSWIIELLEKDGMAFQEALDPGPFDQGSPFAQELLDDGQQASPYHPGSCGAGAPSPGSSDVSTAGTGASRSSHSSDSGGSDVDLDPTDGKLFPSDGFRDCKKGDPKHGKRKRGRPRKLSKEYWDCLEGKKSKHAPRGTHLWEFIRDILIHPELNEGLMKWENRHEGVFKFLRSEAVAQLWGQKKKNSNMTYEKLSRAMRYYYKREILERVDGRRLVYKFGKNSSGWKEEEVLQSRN
# In short: as §1
# [18] = target: CRX (Homo sapiens, UniProt O43186 1-299); conditions: protein: recombinant; tags: N-terminal GST; dsDNA, one strand shown
# In short: as §1
# [19] = target: ETV1 (Homo sapiens, UniProt P50549 1-477); conditions: protein: recombinant; tags: N-terminal GST; dsDNA, one strand shown
# In short: as §1
# Sequence of SPIB (Q01892 whole entry): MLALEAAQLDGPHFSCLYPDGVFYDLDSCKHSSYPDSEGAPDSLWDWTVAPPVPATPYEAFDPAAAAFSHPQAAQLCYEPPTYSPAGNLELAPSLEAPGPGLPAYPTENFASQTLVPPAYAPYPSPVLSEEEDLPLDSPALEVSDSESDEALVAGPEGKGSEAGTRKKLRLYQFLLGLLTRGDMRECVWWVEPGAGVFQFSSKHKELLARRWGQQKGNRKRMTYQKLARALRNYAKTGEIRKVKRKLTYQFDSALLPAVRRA
# Sequence of HSF1 (Q00613 whole entry): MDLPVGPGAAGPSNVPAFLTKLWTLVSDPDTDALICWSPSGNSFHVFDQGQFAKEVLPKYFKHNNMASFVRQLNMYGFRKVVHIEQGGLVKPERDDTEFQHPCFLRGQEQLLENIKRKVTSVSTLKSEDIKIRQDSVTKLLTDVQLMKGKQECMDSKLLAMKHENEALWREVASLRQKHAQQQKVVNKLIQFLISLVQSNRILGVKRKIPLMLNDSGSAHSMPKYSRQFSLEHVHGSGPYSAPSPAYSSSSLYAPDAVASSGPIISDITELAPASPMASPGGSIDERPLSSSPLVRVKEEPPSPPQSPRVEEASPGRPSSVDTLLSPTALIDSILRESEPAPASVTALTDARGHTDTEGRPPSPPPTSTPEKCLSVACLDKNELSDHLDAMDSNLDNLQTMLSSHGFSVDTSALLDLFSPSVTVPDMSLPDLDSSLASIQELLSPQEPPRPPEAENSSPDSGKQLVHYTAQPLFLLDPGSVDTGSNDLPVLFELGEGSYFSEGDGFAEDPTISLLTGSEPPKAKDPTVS
# Sequence of ETV1 (P50549 whole entry): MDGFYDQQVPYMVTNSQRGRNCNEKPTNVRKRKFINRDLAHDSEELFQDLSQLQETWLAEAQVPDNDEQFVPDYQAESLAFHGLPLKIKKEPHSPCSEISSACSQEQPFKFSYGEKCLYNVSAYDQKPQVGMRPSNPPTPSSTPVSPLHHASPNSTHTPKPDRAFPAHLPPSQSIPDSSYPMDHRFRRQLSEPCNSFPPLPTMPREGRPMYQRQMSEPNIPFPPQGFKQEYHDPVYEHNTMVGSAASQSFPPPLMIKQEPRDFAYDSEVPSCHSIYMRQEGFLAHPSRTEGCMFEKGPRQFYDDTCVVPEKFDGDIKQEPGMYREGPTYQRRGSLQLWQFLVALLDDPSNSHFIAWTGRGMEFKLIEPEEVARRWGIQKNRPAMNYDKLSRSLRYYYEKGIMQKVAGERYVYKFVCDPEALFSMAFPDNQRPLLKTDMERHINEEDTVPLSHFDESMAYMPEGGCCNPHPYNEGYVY
# Sequence of ETV5 (P41161 whole entry): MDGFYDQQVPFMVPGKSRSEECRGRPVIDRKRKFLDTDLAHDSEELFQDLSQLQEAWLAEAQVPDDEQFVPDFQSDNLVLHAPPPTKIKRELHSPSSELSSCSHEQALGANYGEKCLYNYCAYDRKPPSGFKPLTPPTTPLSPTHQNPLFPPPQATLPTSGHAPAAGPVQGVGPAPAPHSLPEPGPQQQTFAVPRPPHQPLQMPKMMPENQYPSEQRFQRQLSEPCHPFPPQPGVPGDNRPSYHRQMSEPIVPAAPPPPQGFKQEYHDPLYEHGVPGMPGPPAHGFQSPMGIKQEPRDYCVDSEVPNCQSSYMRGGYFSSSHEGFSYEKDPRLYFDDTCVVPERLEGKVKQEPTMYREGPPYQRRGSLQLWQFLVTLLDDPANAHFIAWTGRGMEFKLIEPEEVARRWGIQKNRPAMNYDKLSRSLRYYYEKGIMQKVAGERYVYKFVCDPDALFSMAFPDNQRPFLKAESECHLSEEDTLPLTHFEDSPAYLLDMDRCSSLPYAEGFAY
# Sequence of CRX (O43186 whole entry): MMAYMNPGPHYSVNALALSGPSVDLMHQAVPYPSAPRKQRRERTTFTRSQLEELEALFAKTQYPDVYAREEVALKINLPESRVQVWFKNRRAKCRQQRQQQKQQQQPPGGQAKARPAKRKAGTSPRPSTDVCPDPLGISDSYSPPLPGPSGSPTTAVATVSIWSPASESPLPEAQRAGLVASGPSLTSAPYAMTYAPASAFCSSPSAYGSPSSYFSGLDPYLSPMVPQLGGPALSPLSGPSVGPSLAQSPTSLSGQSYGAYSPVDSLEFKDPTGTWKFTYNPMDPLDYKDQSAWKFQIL
# Sequence of ELF1 (P32519 whole entry): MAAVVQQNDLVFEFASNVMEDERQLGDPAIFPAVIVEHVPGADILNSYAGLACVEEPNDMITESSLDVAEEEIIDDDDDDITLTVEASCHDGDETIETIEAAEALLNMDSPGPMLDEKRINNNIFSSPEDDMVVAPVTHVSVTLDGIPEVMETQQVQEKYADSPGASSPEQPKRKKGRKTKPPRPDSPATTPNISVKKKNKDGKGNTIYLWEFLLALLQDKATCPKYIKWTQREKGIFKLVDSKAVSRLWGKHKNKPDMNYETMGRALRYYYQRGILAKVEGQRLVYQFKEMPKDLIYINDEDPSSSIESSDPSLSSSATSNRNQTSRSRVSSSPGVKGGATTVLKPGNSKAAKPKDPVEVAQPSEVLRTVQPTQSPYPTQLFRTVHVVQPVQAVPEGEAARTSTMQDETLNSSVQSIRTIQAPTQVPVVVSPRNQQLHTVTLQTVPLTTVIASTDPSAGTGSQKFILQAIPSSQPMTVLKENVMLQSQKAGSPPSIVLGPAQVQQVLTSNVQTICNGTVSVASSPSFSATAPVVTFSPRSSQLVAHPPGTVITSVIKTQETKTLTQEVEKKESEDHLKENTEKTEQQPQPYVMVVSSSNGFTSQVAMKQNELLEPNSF
# Sequence of ELF4 (Q99607 whole entry): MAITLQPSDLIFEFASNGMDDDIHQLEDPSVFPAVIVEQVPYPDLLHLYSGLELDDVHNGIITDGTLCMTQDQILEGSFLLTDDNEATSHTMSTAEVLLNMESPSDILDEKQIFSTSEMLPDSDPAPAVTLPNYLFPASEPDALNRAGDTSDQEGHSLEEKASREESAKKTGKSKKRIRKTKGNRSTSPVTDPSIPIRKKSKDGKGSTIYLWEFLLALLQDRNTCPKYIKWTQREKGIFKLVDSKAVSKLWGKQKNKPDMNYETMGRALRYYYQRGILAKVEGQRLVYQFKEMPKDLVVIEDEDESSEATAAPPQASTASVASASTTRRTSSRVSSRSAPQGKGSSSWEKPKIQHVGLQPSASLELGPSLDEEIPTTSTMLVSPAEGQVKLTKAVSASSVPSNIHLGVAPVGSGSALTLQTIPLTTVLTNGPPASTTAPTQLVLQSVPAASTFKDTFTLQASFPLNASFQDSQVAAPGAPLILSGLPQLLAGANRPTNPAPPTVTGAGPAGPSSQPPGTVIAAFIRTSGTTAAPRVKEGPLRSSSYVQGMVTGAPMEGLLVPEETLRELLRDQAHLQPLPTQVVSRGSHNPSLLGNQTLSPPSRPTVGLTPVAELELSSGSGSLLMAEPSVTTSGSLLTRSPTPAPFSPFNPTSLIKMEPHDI
sequence,measurement,setting,value
AACACA,binding signal,[1],"1.32 fold enrichment (6-mer frequency, TF over GST control)"
same,binding signal,[2],"1.32 fold enrichment (6-mer frequency, TF over GST control)"
same,binding signal,[3],"1.33 fold enrichment (6-mer frequency, TF over GST control)"
same,binding signal,[4],"1.32 fold enrichment (6-mer frequency, TF over GST control)"
same,binding signal,[5],"1.39 fold enrichment (6-mer frequency, TF over GST control)"
same,binding signal,[6],"1.38 fold enrichment (6-mer frequency, TF over GST control)"
same,binding signal,[7],"1.27 fold enrichment (6-mer frequency, TF over GST control)"
same,binding signal,[8],"1.35 fold enrichment (6-mer frequency, TF over GST control)"
same,binding signal,[9],"1.26 fold enrichment (6-mer frequency, TF over GST control)"
same,binding signal,[10],"1.31 fold enrichment (6-mer frequency, TF over GST control)"
same,binding signal,[11],"1.33 fold enrichment (6-mer frequency, TF over GST control)"
same,binding signal,[12],"1.13 fold enrichment (6-mer frequency, TF over GST control)"
same,binding signal,[13],"1.33 fold enrichment (6-mer frequency, TF over GST control)"
same,binding signal,[14],"1.32 fold enrichment (6-mer frequency, TF over GST control)"
same,binding signal,[15],"1.42 fold enrichment (6-mer frequency, TF over GST control)"
same,binding signal,[16],"1.49 fold enrichment (6-mer frequency, TF over GST control)"
same,binding signal,[17],"1.26 fold enrichment (6-mer frequency, TF over GST control)"
same,binding signal,[18],"1.1 fold enrichment (6-mer frequency, TF over GST control)"
same,binding signal,[19],"1.27 fold enrichment (6-mer frequency, TF over GST control)"
